Data as given in PubChem BioAssay (NCI).
This is part of a sample that, as a whole, favours compounds with a hit. Of some 79,000 tested, about 15% had one in any assay. Values without a mark were called inactive. The source made the active and inactive calls. Cut-off read from the data, not from the text of the source: active = growth inhibition above about 70%; inactive = the rest.

Tests used:
[1] = NCI Yeast Anticancer Drug Screen. Data for the rad50 strain (AID 155);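 note: 0% = growth of vehicle-only cultures of the same strain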; details: S. cerevisiae rad50 strain growth inhibition; at 50.0 µM; stronger effect = higher value
Procedure, shortened: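 Growth of the mutant yeast was measured after compound exposure and referenced to vehicle-treated cultures.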

[2] = NCI Yeast Anticancer Drug Screen. Data for the mec2-1 strain (AID 157); details: S. cerevisiae mec2-1 strain, at 50.0 µM, stronger effect = higher value
Procedure, shortened: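 Mutant yeast (mec2-1) grown with compound; growth inhibition relative to vehicle control reported.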

[3] = NCI Yeast Anticancer Drug Screen. Data for the sgs1 mgt1 strain (AID 161);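 note: 0% = growth of cultures given vehicle only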; details: S. cerevisiae sgs1 mgt1 strain, at 50.0 µM, stronger effect = higher value
Procedure, shortened: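 Growth of a repair-deficient yeast mutant was monitored after compound treatment and expressed as inhibition relative to vehicle-treated cultures.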

[4] = NCI Yeast Anticancer Drug Screen. Data for the cln2 rad14 strain (AID 165);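 note: 0% = growth equal to vehicle treated cultures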; details: S. cerevisiae cln2 rad14 strain, at 50.0 µM, stronger effect = higher value
Procedure, shortened: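 Readout is yeast growth inhibition versus vehicle-treated controls, using a strain with cln2 and rad14 alterations exposed to compound.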

[5] = NCI Yeast Anticancer Drug Screen. Data for the bub3 strain (AID 167); details: S. cerevisiae bub3 mutant strain, at 50.0 µM, stronger effect = higher value
Procedure, shortened: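 Whole-cell yeast assay. The mutant strain was incubated with compounds, and growth inhibition was determined by comparison with vehicle-treated cells.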

[6] = NCI Yeast Anticancer Drug Screen. Data for the mlh1 rad18 strain (AID 175); details: S. cerevisiae mlh1 rad18 strain growth inhibition; at 50.0 µM; stronger effect = higher value
Procedure, shortened: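 Genetically defined yeast (DNA repair-deficient) exposed to compounds; growth inhibition determined relative to vehicle.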

SMILES	growth inhibition [1]	growth inhibition [2]	growth inhibition [3]	growth inhibition [4]	growth inhibition [5]	growth inhibition [6]
N/C(=N\NS(=O)(=O)c1ccccc1)N[N+](=O)[O-]	-3.1%	21.7%	7.05%	-8.55%	24.2%	7.25%
[N-]=[N+]=CC(=O)CCC(=O)C=[N+]=[N-]	10.2%	-24%	-27.1%	-19.5%	-20.6%	-67.8%
C1CCN2CC34CC(CC5CCCN(C6CCCC3N6)C54)C2C1 (stereo not given)	-19.5%	-43.1%	-22.1%	10.7%	-36.3%	-99.8%
O=[As](O)(O)Cc1ccccc1	3.75%	2.45%	-9.6%	-16.6%	-2.55%	-22.8%
N.N.N.N.N.N#Cc1nn[n-]n1.[Cl-].[Co+3]	4.95%	9.25%	16.8%	24.4%	12.3%	12.9%
N.N.N.N.N.O=[N+]([O-])[O-].[Co+3].[O-][Cl+3]([O-])([O-])[O-]	-13.7%	4.6%	-10.5%	-3.15%	-4.45%	-7.75%
Cc1ccc(N2C(=O)C3C(C2=O)C2(Cl)C(Cl)=C(Cl)C3(Cl)C2(Cl)Cl)cc1Cl (stereo not given)	-1.25%	3.25%	-1.1%	-36.1%	2.65%	9.5%
N#CN	-9.55%	-17.2%	22.1%	-16.1%	-13.2%	-5.8%
CCCCC(CC)CC1C(=O)NC(=S)NC1=O (stereo not given)	-3.7%	5.55%	-17.8%	-37.1%	-0.05%	6.35%
CC1OC(=O)C2CC3CCCCC3C(/C=C/C3CCCC(C)N3C)C12 (stereo not given)	1.2%	-11.2%	-11.2%	28.4%	-10.4%	-2.35%
O=C(C[n+]1ccccc1)C1CCCC2CC3CCCCC3CC21 (stereo not given)	1.9%	18.3%	29.9%	13.8%	22.1%	37.6%
CC(=O)[O-].CC(=O)[O-].[Mn+2].c1ccc(/C(=N\Nc2ccccn2)c2ccccn2)cc1	87.8% (active)	91.5% (active)	90.5% (active)	84.2% (active)	89.2% (active)	89.4% (active)
CCC1C(=O)OCC1Cc1cncn1C (stereo not given)	-11.3%	-8.4%	-17.9%	0.55%	-9.95%	-17.9%
CC(=O)[O][Hg][c]1cc[c]([Hg])s1	99.5% (active)	99.3% (active)	99.5% (active)	99.3% (active)	99% (active)	99.2% (active)
CCOC(=O)CC(=O)CCl.[Cu+2]	-14.9%	-8.9%	-40.4%	-31.6%	-15.9%	-3.2%
CC1(C)CCC[N+]1(C)CCC(C(N)=O)(c1ccccc1)c1ccccc1 (stereo not given)	12.7%	5.3%	6.6%	4.45%	8.8%	3.35%
Cc1cc(=O)oc2cc(OC(=O)N(C)C)c(Cl)cc12	-0.5%	-11.3%	17.4%	24.4%	18.2%	10.3%
C[N+](C)(Cc1ccccc1[N+](=O)[O-])c1ccc(N(CCCl)CCCl)cc1	-7.8%	-8.15%	-4.2%	-16.7%	-22.3%	12.6%
Cc1ccc(S(=O)(=O)OCCN2CC2)cc1	-12%	-12.2%	-13.6%	-23.2%	-17.4%	-12.7%
CC(C)(C)N.[O]=[Cr](=[O])([OH])[OH]	20.9%	7.45%	29.1%	-2.25%	21.7%	21%

SMILES	growth inhibition [1]	growth inhibition [2]	growth inhibition [3]	growth inhibition [4]	growth inhibition [5]	growth inhibition [6]
CC1(C)N=C(N)N=C(N)N1c1ccc(CCCCCCc2ccc(S(=O)(=O)F)cc2)cc1	99.5% (active)	99% (active)	99.5% (active)	99% (active)	99% (active)	99.4% (active)
OC(Cc1ccccn1)C(Cl)(Cl)Cl (stereo not given)	-10.2%	-13.5%	-1.7%	-15.6%	4.35%	3.9%
N.N.N.N.O=C([O-])C(Cl)Cl.O=C([O-])C(Cl)Cl.[Co+3].[O-][Cl+3]([O-])([O-])[O-]	-10.1%	-13.2%	-23.1%	-15.2%	-6.1%	-13.6%
Brc1ccc(-c2csc3c4ccccc4cc[n+]23)cc1	14.6%	-3.25%	12.2%	-2.45%	21.8%	-1.75%
CCN(CC)CC(O)c1ccc(Br)cc1 (stereo not given)	0.85%	-20.1%	-0.25%	-3.55%	2.65%	5.7%
C#C[C@]1(O)CC[C@H]2[C@@H]3CCC4=C/C(=N/OC(=O)c5cccc6c(=O)c7ccccc7[nH]c56)CC[C@@H]4[C@H]3CC[C@@]21C	1.6%	-4.5%	11.3%	9.7%	-24.9%	-3.55%
Cc1cccc(CCF)c1	-8.4%	8.5%	1.25%	-3.8%	-0.15%	-4.75%
O=C(Nc1c(Cl)cc([N+](=O)[O-])cc1Cl)C(=O)C1C(=O)NC(=S)NC1=O	11.9%	-28.4%	-12.1%	7.65%	10.6%	-5.9%
CN(C(=O)CCl)c1ccccc1	15.3%	13.7%	8.5%	11.2%	9.75%	26.9%
CCN1C(=O)CC(=O)N(CC)C1=S	24.4%	-12.4%	-8.55%	12.2%	8.45%	21.2%
CN(C)Cc1c[nH]c2ccc(F)cc12	-27%	-13.8%	-15.2%	5.65%	-11.8%	-16.9%
COC(=O)c1c(C(=O)OC)c1=[N+]=[N-]	5.2%	-5.35%	-0.95%	-10.8%	-0.15%	6%
SCCS	-20.1%	-5.2%	-14.6%	-5.6%	-27.7%	-25.7%
CCC(=O)OC1(c2ccccc2)CCN(C/C=C/c2cccc3ccccc23)CC1	86.3% (active)	76.2% (active)	89% (active)	62.8%	83% (active)	87.2% (active)
O=c1c2ccccc2nc(-c2ccccc2Cl)n1-c1nnc(C(F)(F)F)s1	-13.8%	-13.1%	18.3%	6.15%	-13.2%	-6.5%
O=C1/C(=C\c2ccccc2)C2OCC=C3CN4CCC56c7ccccc7N1C5C2C3CC46 (stereo not given)	-18.6%	-33.1%	-3.9%	-3.25%	-19.9%	-9.05%
CC(=O)Nc1cc([As](=O)(O)O)ccc1O	31.6%	14.3%	31.8%	-28.2%	9.85%	33.8%
O=C1NC(=S)NC(=O)C1=Cc1cc2c(cc1[N+](=O)[O-])OCO2	0.45%	-4.2%	4.4%	15.1%	7.95%	-7.8%
O=C1OC(c2ccccc2)(c2ccccc2)C(=O)OC1(c1ccccc1)c1ccccc1	16.7%	-14%	7.7%	0.4%	10.4%	19.2%
O=Cc1ccccc1O.O=Cc1ccccc1O.[Cu]	86.2% (active)	72.8% (active)	88.9% (active)	55.4%	70.2% (active)	92.6% (active)
